Results published in PubChem BioAssay AID1159580 (chemical genetic matrix, 2015).
Where “and” joins values, the source holds several entries; their conditions need not be identical. Equal values may be shown once. Among all 5,500 compounds or so, about 2,000 (36%) were called active. About 18% were inconclusive and are not listed. Cut-off read from the data, not from the text of the source: active = normalized growth mostly below about 0.91 (no sharp cut-off); inconclusive = no clear call, values can overlap the other calls; inactive = mostly above about 0.92. This is one part of the list.

Assay: chemical genetic growth profiling, strain panel (AID 1159580);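 note: tested at 20 µM; growth read once vehicle control cultures reached saturation at 30 °C; 1 = growth at the plate median or of vehicle wells; lower values mean less growth of the strain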
Conditions: growth OD

Measured: normalized growth

O=C(O)CCCc1ccc(N(CCCl)CCCl)cc1
inactive: S. cerevisiae deletion strains, locus YKL009W, strain mrt4, active compounds read low 0.92 | S. cerevisiae deletion strains, locus YKL068W, active compounds read low 0.973 | S. cerevisiae deletion strains, locus YKL085W, strain MDH1 (second series), active compounds read low 0.942 | S. cerevisiae deletion strains, locus YKL085W, strain MDH1, active compounds read low 0.942 | S. cerevisiae deletion strains, locus YKL160W, strain elf1, active compounds read low 0.927 | S. cerevisiae deletion strains, locus YKR001C, strain vps1, active compounds read low 0.985 | S. cerevisiae deletion strains, locus YKR026C, strain gcn3, active compounds read low 0.971 | S. cerevisiae deletion strains, locus YKR091W, strain srl3, active compounds read low 0.962 | S. cerevisiae deletion strains, locus YLL001W, strain dnm1, active compounds read low 1.01 | S. cerevisiae deletion strains, locus YLL026W, active compounds read low 0.984 | S. cerevisiae deletion strains, locus YLL041C, strain sdh2, active compounds read low 0.963 | S. cerevisiae deletion strains, locus YLR027C, strain aat2, active compounds read low 0.949 | S. cerevisiae deletion strains, locus YLR039C, strain RIC1, active compounds read low 0.974 | S. cerevisiae deletion strains, locus YLR058C, strain SHM2, active compounds read low 0.977 | S. cerevisiae deletion strains, locus YLR102C, strain apc9, active compounds read low 0.987 | S. cerevisiae deletion strains, locus YLR221C, strain rsa3, active compounds read low 1.03 | S. cerevisiae deletion strains, locus YLR258W, strain gsy2, active compounds read low 0.96 | S. cerevisiae deletion strains, locus YLR262C, strain YPT6 (second series), active compounds read low 0.987 | S. cerevisiae deletion strains, locus YLR262C, strain YPT6, active compounds read low 0.915 | S. cerevisiae deletion strains, locus YLR268W, strain sec22, active compounds read low 0.981 | S. cerevisiae deletion strains, locus YLR320W, strain mms22, active compounds read low 0.993 | S. cerevisiae deletion strains, locus YLR330W, strain CHS5, active compounds read low 0.985 | S. cerevisiae deletion strains, locus YLR342W, strain FKS1 (second series), active compounds read low 0.96 | S. cerevisiae deletion strains, locus YLR342W, strain FKS1, active compounds read low 0.99 | S. cerevisiae deletion strains, locus YLR357W, strain rsc2, active compounds read low 0.948 | S. cerevisiae deletion strains, locus YLR370C, strain arc18, active compounds read low 0.959 | S. cerevisiae deletion strains, locus YLR371W, strain rom2, active compounds read low 0.992 | S. cerevisiae deletion strains, locus YLR384C, strain iki3, active compounds read low 0.979 | S. cerevisiae deletion strains, locus YLR418C, strain cdc73, active compounds read low 1.03 | S. cerevisiae deletion strains, locus YML016C, strain PPZ1, active compounds read low 0.984 | S. cerevisiae deletion strains, locus YML032C, strain rad52, active compounds read low 0.944 | S. cerevisiae deletion strains, locus YML120C, strain ndi1, active compounds read low 0.987 | S. cerevisiae deletion strains, locus YML124C, strain tub3, active compounds read low 0.989 | S. cerevisiae deletion strains, locus YMR058W, strain fet3, active compounds read low 0.979 | S. cerevisiae deletion strains, locus YMR078C, strain ctf18, active compounds read low 0.972 | S. cerevisiae deletion strains, locus YMR125W, strain sto1, active compounds read low 0.945 | S. cerevisiae deletion strains, locus YMR129W, active compounds read low 0.969 | S. cerevisiae deletion strains, locus YMR205C, strain PFK2, active compounds read low 0.992 | S. cerevisiae deletion strains, locus YMR223W, strain ubp8, active compounds read low 1.01 | S. cerevisiae deletion strains, locus YMR231W, strain pep5, active compounds read low 0.981 | S. cerevisiae deletion strains, locus YMR307W, strain GAS1, active compounds read low 0.922 and 0.985 | S. cerevisiae deletion strains, locus YNL067W, strain RPL9B, active compounds read low 1.02 | S. cerevisiae deletion strains, locus YNL071W, strain lat1, active compounds read low 0.964 | S. cerevisiae deletion strains, locus YNL153C, strain GIM3, active compounds read low 1.01 | S. cerevisiae deletion strains, locus YNL175C, strain NOP13, active compounds read low 1.04 | S. cerevisiae deletion strains, locus YNL183C, strain NPR1, active compounds read low 0.908 | S. cerevisiae deletion strains, locus YNL197C, strain WHI3, active compounds read low 0.989 | S. cerevisiae deletion strains, locus YNL209W, strain ssb2, active compounds read low 0.976 | S. cerevisiae deletion strains, locus YNL224C, strain SQS1, active compounds read low 1 | S. cerevisiae deletion strains, locus YNL233W, strain BNI4, active compounds read low 1.03 | S. cerevisiae deletion strains, locus YNL271C, strain bni1, active compounds read low 0.967 | S. cerevisiae deletion strains, locus YNL307C, strain MCK1, active compounds read low 0.983 | S. cerevisiae deletion strains, locus YNL322C, strain KRE1 (second series), active compounds read low 0.943 | S. cerevisiae deletion strains, locus YNR049C, strain mso1, active compounds read low 0.959 | S. cerevisiae deletion strains, locus YNR052C, strain pop2, active compounds read low 0.985 | S. cerevisiae deletion strains, locus YOL006C, strain TOP1, active compounds read low 1.11 | S. cerevisiae deletion strains, locus YOL012C, strain htz1 1.27 | S. cerevisiae deletion strains, locus YOL147C, strain pex11, active compounds read low 0.99 | S. cerevisiae deletion strains, locus YOR001W, strain rrp6, active compounds read low 1.03 | S. cerevisiae deletion strains, locus YOR061W, strain CKA2, active compounds read low 0.969 | S. cerevisiae deletion strains, locus YOR069W, strain VPS5, active compounds read low 0.975 | S. cerevisiae deletion strains, locus YOR070C, strain gyp1, active compounds read low 0.984 | S. cerevisiae deletion strains, locus YOR080W, strain dia2, active compounds read low 0.963 | S. cerevisiae deletion strains, locus YOR083W, strain WHI5 (second series), active compounds read low 0.99 | S. cerevisiae deletion strains, locus YOR083W, strain WHI5, active compounds read low 0.94 | S. cerevisiae deletion strains, locus YOR106W, strain vam3, active compounds read low 0.918 | S. cerevisiae deletion strains, locus YOR136W, strain idh2, active compounds read low 0.987 | S. cerevisiae deletion strains, locus YOR144C, strain elg1, active compounds read low 0.987 | S. cerevisiae deletion strains, locus YOR184W, strain ser1, active compounds read low 0.976 | S. cerevisiae deletion strains, locus YOR265W, strain rbl2, active compounds read low 0.969 | S. cerevisiae deletion strains, locus YOR270C, strain vph1, active compounds read low 0.986 | S. cerevisiae deletion strains, locus YOR290C, strain snf2, active compounds read low 0.935 | S. cerevisiae deletion strains, locus YOR316C, strain cot1, active compounds read low 0.976 | S. cerevisiae deletion strains, locus YPL051W, strain arl3, active compounds read low 0.997 | S. cerevisiae deletion strains, locus YPL055C, strain LGE1, active compounds read low 0.992 | S. cerevisiae deletion strains, locus YPL078C, strain atp4, active compounds read low 0.952 | S. cerevisiae deletion strains, locus YPL106C, strain sse1, active compounds read low 0.899 | S. cerevisiae deletion strains, locus YPL240C, strain hsp82, active compounds read low 0.988 | S. cerevisiae deletion strains, locus YPL241C, strain CIN2, active compounds read low 0.997 | S. cerevisiae deletion strains, locus YPL256C, strain CLN2, active compounds read low 0.857 | S. cerevisiae deletion strains, locus YPR119W, strain clb2, active compounds read low 0.985 | S. cerevisiae deletion strains, locus YPR141C, strain kar3, active compounds read low 0.99 | S. cerevisiae deletion strains, locus YPR163C, strain tif3, active compounds read low 0.984 | S. cerevisiae deletion strains, locus YPR167C, strain met16, active compounds read low 0.994 | S. cerevisiae deletion strains, strain wtn01, active compounds read low 0.993 | S. cerevisiae strains, strain wild type, active compounds read low 0.984
active: S. cerevisiae deletion strains, locus YLR113W, strain HOG1, active compounds read low 0.838 | S. cerevisiae deletion strains, locus YNL248C, strain rpa49, active compounds read low 0.882 | S. cerevisiae deletion strains, locus YNL250W, strain rad50, active compounds read low 0.819 | S. cerevisiae deletion strains, locus YNL298W, strain CLA4, active compounds read low 0.896 | S. cerevisiae deletion strains, locus YOR231W, strain MKK1, active compounds read low 0.84
